# Measurements: PubChem BioAssay (NCATS)
# Inconclusive results are not listed. Unmarked numbers belong to inactive results. Calls of active or inactive are those of the source. Calls come from the whole dose curve; as a rule, active = well fitted inhibition curve with a large enough effect; inconclusive = small, poorly fitted or top-dose-only effect; inactive = flat fitted curve, though single readings scatter.
# Legend:
# Assay in all cases: Cytotoxic Profiling of Annotated Libraries Using Quantitative High-Throughput Screening (AID 1296008); note: nearly all actives have a fitted effect of over 60% in size
# Settings in all cases: Five cell lines viability, CellTiter-Glo ATP luminescence, 48-72 h; max response: stronger effect = lower value
# [1] = tested on: CRL-7250
# Procedure, shortened: (§1)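 Compounds were pin-transferred onto cells and incubated 48 or 72 hr at 37 degree Celsius, 95% humidity. CellTiter-Glo was added, plates sat 10 min at room temperature, then ATP-coupled luminescence was imaged as the viability read-out.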
# [2] = tested on: HEK293
# Procedure, shortened: as §1
# [3] = tested on: KB-3-1
# Procedure, shortened: as §1
# [4] = tested on: NIH3T3
# Procedure, shortened: as §1
# % is set by controls: 0 for no effect and ±100 for the full control effect; potency is the fitted concentration of half-maximal effect.
smiles,measurement,setting,value
O=C(O)c1ccc(CN2CCC(CN[C@@H]3C[C@H]3c3ccccc3)CC2)cc1,max response,[1],-10.5%
same,max response,[2],-15.7%
same,max response,[3],6.54%
same,max response,[4],-26%
COC(=O)C12CCC(C)C(C)C1C1=CCC3C4(C)CCC(OC(C)=O)C(C)(C)C4CCC3(C)C1(C)CC2 (stereo not given),max response,[1],-3.42%
same,max response,[2],0.571%
same,max response,[3],5.8%
same,outcome,[4],inactive
OC[C@H]1O[C@@H](Oc2cc(O)c3c(c2)O[C@@H](c2ccc(O)cc2)[C@H](O)C3)[C@H](O)[C@@H](O)[C@@H]1O,max response,[1],-1.22%
same,max response,[2],-5.13%
same,outcome,[3],inactive
same,outcome,[4],inactive
CNC(=S)NS(=O)(=O)c1cc(CCNC(=O)c2cc(Cl)ccc2OC)ccc1OC,max response,[1],3.39%
same,max response,[2],0.225%
same,max response,[3],-4.17%
same,max response,[4],-5.29%
C[C@H](NC(c1cccc2[nH]c(=O)c(=O)[nH]c12)P(=O)(O)O)c1ccc(Br)cc1 (stereo not given in full),max response,[1],-1.1%
same,max response,[2],1.8%
same,outcome,[3],inactive
same,outcome,[4],inactive
CC(C)C[C@H](CC(=O)NO)C(=O)N[C@@H](Cc1ccc2ccccc2c1)C(=O)N[C@@H](C)C(=O)NCCN,max response,[1],-4.14%
same,max response,[2],0.393%
same,max response,[3],7.03%
same,max response,[4],-2.62%
CC(C)NCC(C(=O)N1CCN(c2ncnc3c2C(C)CC3O)CC1)c1ccc(Cl)cc1 (stereo not given),max response,[1],-1.68%
same,Potency,[2],580 nM (active)
same,max response,[3],-24.2%
same,max response,[4],3.08%
CS(=O)(=O)c1ccc([C@H](CC2CCCC2)C(=O)Nc2nccs2)cc1,max response,[1],1.1%
same,max response,[2],-58%
same,outcome,[3],inactive
same,max response,[4],-48.7%
COc1cc(Br)c(S(=O)(=O)Nc2ccc(C(F)(F)F)c(O[C@@H]3CCN(C)C3)c2)cc1OC,max response,[1],-0.0326%
same,max response,[2],-36.5%
same,max response,[3],-11.3%
same,max response,[4],-2.88%
O=C1CCC(=O)N(O)CCCCCNC(=O)CCC(=O)N(O)CCOCCNC(=O)CCC(=O)N(O)CCCCCN1,max response,[1],-5.63%
same,max response,[2],1.01%
same,outcome,[3],inactive
same,outcome,[4],inactive
CC1(C)CC[C@]2(C(=O)O[C@@H]3O[C@H](CO)[C@@H](O)[C@H](O)[C@H]3O)CC[C@]3(C)C(=CCC4[C@@]5(C)CC[C@H](O[C@@H]6O[C@H](C(=O)O)[C@@H](O)[C@H](O[C@@H]7O[C@H](CO)[C@H](O)[C@H](O)[C@H]7O)[C@H]6O)C(C)(C)C5CC[C@]43C)C2C1 (stereo not given in full),max response,[1],-0.842%
same,max response,[2],1.5%
same,max response,[3],3.29%
same,outcome,[4],inactive
CCO[C@@H]1OC(=O)C[C@@H]1NC(=O)[C@@H]1CCCN1C(=O)[C@@H](NC(=O)c1ccc(N)c(Cl)c1)C(C)(C)C,max response,[1],1.63%
same,max response,[2],1.39%
same,max response,[3],2.91%
same,max response,[4],-4.45%
Nc1nc2c(ncn2[C@@H]2O[C@H](CO)[C@@H](O)[C@H]2O)c(=O)[nH]1,max response,[1],-5%
same,max response,[2],-9.89%
same,max response,[3],4.1%
same,outcome,[4],inactive
Cc1ccc([N+](=O)[O-])cc1S(=O)(=O)N(C)/N=C/c1cnc2ccc(Br)cn12,Potency,[1],82 nM (active)
same,Potency,[2],103 nM (active)
same,Potency,[3],146 nM (active)
same,Potency,[4],461 nM (active)
FC(F)(F)c1ccc(Nc2nc(-c3c(C(F)(F)F)nc4ccccn34)cs2)cc1,Potency,[1],5800 nM (active)
same,Potency,[2],326 nM (active)
same,Potency,[3],206 nM (active)
same,Potency,[4],1300 nM (active)
C[C@H](Oc1ccc(S(C)(=O)=O)cc1C(=O)N1CCN(c2ncc(C(F)(F)F)cc2F)CC1)C(F)(F)F,outcome,[1],inactive
same,max response,[2],-24.7%
same,max response,[3],4.57%
same,max response,[4],-19.7%
CCNC(=O)C1OC(n2cnc3c(N)nc(NCCc4ccc(CCC(=O)O)cc4)nc32)C(O)C1O (stereo not given),max response,[1],-14.2%
same,max response,[2],0.517%
same,max response,[3],-5.77%
same,max response,[4],-0.422%
CO[C@@H](C)Cn1c(=O)n(C)c2cnc3ccc(-c4cncc(C(C)(C)O)c4)cc3c21,Potency,[1],82 nM (active)
same,Potency,[2],231 nM (active)
same,Potency,[3],651 nM (active)
same,Potency,[4],326 nM (active)
COC(=O)C[C@H]1C(C)(C)[C@H](OC(=O)C(C)C)[C@@]2(O)C(=O)[C@]1(C)C1CC[C@]3(C)C(CC(=O)O[C@H]3c3ccoc3)[C@]13O[C@@H]32 (stereo not given in full),outcome,[1],inactive
same,max response,[2],-5.5%
same,max response,[3],8.04%
same,max response,[4],3.21%
CC(C)/C=C1\NC(=O)C(C(C)C)n2c1nc1c(c2=O)C=CC=CO1 (stereo not given),max response,[1],-11.8%
same,max response,[2],2.88%
same,max response,[3],4.42%
same,outcome,[4],inactive
NC(=O)Nc1cc(-c2cccc(F)c2)sc1C(=O)NC1CCCNC1 (stereo not given),max response,[1],-112%
same,max response,[2],-108%
same,Potency,[3],580 nM (active)
same,Potency,[4],517 nM (active)
C=C1OC2CC(C(=O)O)C=CC2NC1=O (stereo not given),max response,[1],-1.3%
same,max response,[2],3.15%
same,max response,[3],3.04%
same,max response,[4],0.0418%
CC(=O)O[C@@H]1C[C@H](O)[C@@]23CO[C@H](O)[C@]1(C)C2C[C@@H](O)[C@]1(C)C3C(=O)[C@H](OC(C)=O)[C@@]2(C)[C@H](c3ccoc3)C[C@H]3O[C@]321 (stereo not given in full),Potency,[1],485 nM (active)
same,Potency,[2],343 nM (active)
same,Potency,[3],137 nM (active)
same,Potency,[4],432 nM (active)
CN1CCN(Cc2ccc(-c3cnc4[nH]cc(-c5ccc6[nH]ccc6c5)c4c3)cc2)CC1,Potency,[1],10300 nM (active)
same,Potency,[2],6510 nM (active)
same,Potency,[3],9200 nM (active)
same,Potency,[4],14600 nM (active)
C[C@@H]1O[C@@H](O[C@H]2[C@H](OC(=O)[C@]34CCC(C)(C)C[C@H]3C3=CCC5[C@@]6(C)C[C@H](O)[C@H](O[C@@H]7O[C@H](CO)[C@@H](O)[C@H](O)[C@H]7O)[C@@](C)(CO)C6[C@H](O)C[C@@]5(C)[C@]3(C)C[C@H]4O)OC[C@H](O)[C@@H]2O)[C@H](O)[C@H](O)[C@H]1O[C@@H]1OC[C@@H](O)[C@H](O[C@H]2OC[C@](O)(CO)[C@H]2O)[C@H]1O (stereo not given in full),outcome,[1],inactive
same,max response,[2],3.89%
same,max response,[3],3.95%
same,outcome,[4],inactive
C[S+](CC[C@H](N)C(=O)[O-])C[C@H]1O[C@@H](n2cnc3c(N)ncnc32)[C@H](O)[C@@H]1O (stereo not given in full),max response,[1],-13.4%
same,max response,[2],3.53%
same,max response,[3],3.65%
same,max response,[4],-4.29%
C=C1C(=O)O[C@H](CCC)[C@H]1C(=O)O,max response,[1],3.05%
same,max response,[2],-3.38%
same,max response,[3],2.02%
same,outcome,[4],inactive
CN(C)c1nc(NC2CCC(NCCc3ccc(Br)cc3OC(F)(F)F)CC2)nc2ccccc12 (stereo not given),Potency,[1],18400 nM (active)
same,Potency,[2],5170 nM (active)
same,Potency,[3],4610 nM (active)
same,Potency,[4],4110 nM (active)
CC[C@@](C)(Nc1ccnc(-c2c[nH]c3ncccc23)n1)C(=O)NCC(F)(F)F,outcome,[1],inactive
same,max response,[2],-4.43%
same,outcome,[3],inactive
same,Potency,[4],14600 nM (active)
CC1(C)CC2C=C(C(=O)O)C3COC(=O)C(O)(CO)C23C1 (stereo not given),max response,[1],-19.1%
same,max response,[2],4.03%
same,outcome,[3],inactive
same,max response,[4],-0.118%
COc1cc(Nc2nc3ccccc3nc2NS(=O)(=O)c2ccc(NC(=O)c3ccc(OC)c(C)c3)cc2)cc(OC)c1,max response,[1],-3.06%
same,max response,[2],1.81%
same,outcome,[3],inactive
same,outcome,[4],inactive
C[C@@H]1O[C@@H](O[C@H]2[C@H](O[C@H]3CC[C@@]4(C)C(CC[C@]5(C)C4CC=C4[C@@H]6CC(C)(C)CC[C@]6(C(=O)O[C@@H]6OC[C@H](O)[C@H](O)[C@H]6O[C@@H]6O[C@@H](C)[C@H](O[C@@H]7O[C@H](CO)[C@@H](O)[C@H](O)[C@H]7O)[C@H](O)[C@H]6O)[C@H](O)C[C@]45C)C3(C)C)O[C@H](CO)[C@@H](O[C@@H]3OC[C@@H](O)[C@H](O)[C@H]3O)[C@@H]2O)[C@H](O)[C@H](O)[C@H]1O (stereo not given in full),outcome,[1],inactive
same,max response,[2],4.66%
same,outcome,[3],inactive
same,max response,[4],-3.79%
COC(=O)CCc1cc2ccoc2c(OC)c1O[C@@H]1O[C@H](CO)[C@@H](O)[C@H](O)[C@H]1O,max response,[1],-7.38%
same,max response,[2],-10.4%
same,outcome,[3],inactive
same,max response,[4],0.737%
CC1(O)CC(O)C2(O)C=COC(O[C@@H]3O[C@H](CO)[C@@H](O)[C@H](O)[C@H]3O)C12 (stereo not given in full),max response,[1],-2.75%
same,max response,[2],4.59%
same,max response,[3],0.806%
same,max response,[4],-15.6%
CC1CCC2(C(=O)O)CCC3(C)C(=CCC4C5(C)CCC(OC(=O)/C=C/c6ccccc6)C(C)(C)C5CCC43C)C2C1C (stereo not given),outcome,[1],inactive
same,max response,[2],-4.63%
same,max response,[3],3.54%
same,max response,[4],-3.46%
CC1(C)CC[C@]2(C(=O)O[C@@H]3O[C@H](CO)[C@@H](O)[C@H](O)[C@H]3O)CC[C@]3(C)C(=CCC4[C@@]5(C)C[C@@H](O)[C@H](O)[C@](C)(C=O)C5CC[C@]43C)[C@@H]2[C@@H]1O (stereo not given in full),outcome,[1],inactive
same,max response,[2],-5.81%
same,outcome,[3],inactive
same,max response,[4],0.296%
Cc1oc2ccccc2c1CNC(=O)NCc1cccs1,max response,[1],1.28%
same,max response,[2],-27.1%
same,max response,[3],-11.8%
same,max response,[4],-4.16%
CN(C)C/C=C/C(=O)Nc1cccc(C(=O)Nc2ccc(Nc3nccc(-c4cccnc4)n3)cc2)c1,Potency,[1],7310 nM (active)
same,Potency,[2],5800 nM (active)
same,Potency,[3],3660 nM (active)
same,Potency,[4],10300 nM (active)
CC(C)Oc1ccc(C(=O)NC(CNC(=O)CN(C)C)Cc2ccc(-c3cn4cccc(C(C)O)c4n3)cc2)cc1Cl (stereo not given),max response,[1],-25.1%
same,Potency,[2],206 nM (active)
same,Potency,[3],146 nM (active)
same,max response,[4],-19.5%
O=S(=O)(NCC1CC1)c1ccc(Nc2nccc(N3CCCc4cc(O)ccc43)n2)cc1,Potency,[1],1160 nM (active)
same,Potency,[2],1640 nM (active)
same,Potency,[3],14600 nM (active)
same,Potency,[4],5800 nM (active)
